According to the supplement of paper PMC7411054:
Structures can show the parent of a compound that is named as a salt.

test system: HepG2-GM130-SQSTM1; test: phenotypically active (imaging signature differs from DMSO and reproducible) at any of 0.3-9 uM (binary (1 = active, 0 = inactive)); higher = active; settings: treatment time: 24 h
Method in brief: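 After 24 h at 0.3, 1, 3 or 9 µM, with four wells per treatment, fifteen gene-edited A549, HepG2 and WPMY1 reporter lines carrying BFP, GFP and RFP/FusionRed were imaged live. Each well's live-cell features were expressed relative to solvent control wells. Deviation required ≥3 of 4 wells past the 95th percentile of control Euclidean distances, and reproducibility a median replicate Pearson correlation over the 95th percentile of non-replicates. Phenotypic activity rested on both.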

Phenotypically active, active:
Nc1nc(Cl)nc2c1ncn2[C@@H]1O[C@H](CO)[C@@H](O)[C@@H]1F [clofarabine] 1, Cc1nc(Nc2ncc(C(=O)Nc3c(C)cccc3Cl)s2)cc(N2CCN(CCO)CC2)n1 [dasatinib] 1, O=C(NCc1cccc(O)c1)Nc1nc(-c2ccncc2)cs1 [RKI 1447 dihydrochloride] 1, CC(C)n1nc(-c2cc3cc(O)ccc3[nH]2)c2c(N)ncnc21 1, COc1ccc(-c2ccc3ncc4c(c3c2)n(-c2ccc(N3CCNCC3)c(C(F)(F)F)c2)c(=O)n4C)cn1 1, CC(C)(C)c1cnc(CSc2cnc(NC(=O)C3CCNCC3)s2)o1 1, O=C(O)c1ccc(Nc2ncc3c(n2)-c2ccc(Cl)cc2C(c2c(F)cccc2F)=NC3)cc1 1, COc1ccc(S(=O)(=O)N(C(C)=O)c2ccccc2/C=C/c2cc[n+]([O-])cc2)cc1 1, CC(C)(C)Nc1nc(Nc2ccc(C(N)=O)cc2)cc(N)c1C#N 1, Nc1cccc(-c2cc3c(Oc4cccc(O)c4)ncnc3[nH]2)c1 1, c1ccc2c(c1)Cc1c(Nc3ccc4c(c3)OCCO4)n[nH]c1-2 1, Cc1c(NC(=O)OC[C@@H]2COCCN2)cn2ncnc(Nc3ccc4c(cnn4Cc4cccc(F)c4)c3)c12 1, CCC(=O)N1CCN(c2ccc(-n3c(=O)ccc4cnc5ccc(-c6cnc7ccccc7c6)cc5c43)cc2C(F)(F)F)CC1 [Torin 1] 1, COc1c(Nc2cc(C)[nH]n2)nc(Sc2ccc(S(=O)(=O)Cc3cccc([N+](=O)[O-])c3F)cc2F)nc1N1CCOCC1 [Centrinone] 1, COc1cc2c(NC3CCN(C(C)C)CC3)nc(N3CCC(F)(F)CC3)nc2cc1OCCCN1CCCC1 1, CC(=O)c1c(C)c2cnc(Nc3ccc(N4CCNCC4)cn3)nc2n(C2CCCC2)c1=O 1, CN1c2ccccc2C(=O)N2CCc3c([nH]c4ccccc34)[C@H]21 [Evodiamine] 1, CO[C@H]1C=CC=C(C)C(=O)NC2=CC(=O)C(NCCN(C)C)=C(C[C@@H](C)C[C@H](OC)[C@H](O)[C@@H](C)C=C(C)[C@@H]1OC(N)=O)C2=O [17-DMAG hydrochloride] 1, Cc1noc(C)c1-c1cc(O)cc(C(O)c2ccccc2)c1 (centres undefined) 1, O=C(Nc1ccc(-c2ccnc(Nc3ccc(N4CCOCC4)cc3)n2)cc1)[C@@H]1CCCN1 1, NC1(C(=O)N[C@@H](CCO)c2ccc(Cl)cc2)CCN(c2ncnc3[nH]ccc23)CC1 1, NC(=O)Nc1cc(-c2cccc(F)c2)sc1C(=O)N[C@H]1CCCNC1 [AZD 7762 hydrochloride] 1, COc1cc2nc(-c3cc(F)ccc3O)nc(N[C@@H]3CNC[C@H]3C(C)(C)O)c2cc1OC 1, Cc1c[nH]c2nccc(Oc3c(F)cc(Nc4cc(Cl)nc(N)n4)cc3F)c12 1, C[C@H]1[C@H]2CC[C@H]3[C@@H]4CC=C5C[C@@H](N(C)C)CC[C@]5(C)[C@H]4CC[C@]23CN1C [Conessine] 1, CON(C)C(=O)N1N=C(c2cc(F)ccc2F)S[C@@]1(CCCN)c1ccccc1 [ARRY 520 trifluoroacetate] 1, CC[C@H](CO)Nc1nc(NCc2ccc(-c3ccccn3)cc2)c2ncn(C(C)C)c2n1 1, Oc1cccc(-c2nc(N3CCOCC3)c3oc4ncccc4c3n2)c1 [PI 103 hydrochloride] 1, COc1cc(/C=C/c2ccc(OC)cc2OC)cc(OC)c1 1, COc1cc2c(cc1-c1c(C)noc1C)ncc1[nH]c(=O)n([C@H](C)c3ccccn3)c12 [I-BET 151 dihydrochloride] 1, COc1cccc(-c2cc(F)ccc2[C@H]2Cc3nc(N)nc(C)c3C(=O)N2)n1 1, COc1cc(C(=O)NC2CCN(C)CC2)c(F)cc1Nc1ncc2c(n1)N(C1CCCC1)CC(F)(F)C(=O)N2C [TAK 960 hydrochloride] 1, CC[C@]1(O)C[C@@H]2CN(CCc3c([nH]c4ccccc34)[C@@](C(=O)OC)(c3cc4c(cc3OC)N(C=O)[C@H]3[C@@](O)(C(=O)OC)[C@H](OC(C)=O)[C@]5(CC)C=CCN6CC[C@]43[C@@H]65)C2)C1 [vincristine] 1, OC[C@H]1O[C@@H](n2cnc3c(NCc4ccco4)ncnc32)[C@H](O)[C@@H]1O [Kinetin riboside] 1, N#Cc1c(C2CCNCC2)cc(-c2c(O)cccc2OCC2CC2)nc1N 1, C=CC(=O)Nc1cccc(Nc2nc(Nc3ccc(OCCOC)cc3)ncc2F)c1 1, COc1cc(N2CCC(N3CCN(C)CC3)CC2)ccc1Nc1ncnc(Nc2ccccc2S(=O)(=O)C(C)C)n1 1, Fc1ccccc1CNCc1ccc(-c2ccnc3[nH]ccc23)cc1 [OXA 06 dihydrochloride] 1, C[C@H]1COCCN1c1cc(C2(S(=O)(=O)C3CC3)CC2)nc(-c2ccc(NC(=S)NCCO)cc2)n1 1
